Lamin A splicing – modulators of lamin A splicing. HeLa LMNA splicing GFP/RFP minigene ratio, 48 h. Potency, µM (doses to about 46.1 µM), without a hit: at the highest dose ratio change, negative = inhibition, actives largely listed as inhibitors. hit rate 0.01% among 200,000. AID 1487; active means well fitted inhibition curve with a large enough effect in the signal ratio, with a control signal flat, not every such curve was filed as active; inconclusive means small, poorly fitted or top-dose-only effect, or effect the other way, or a change in a side signal; the % refers to the signal ratio; further: potency means the concentration at half of the fitted maximal effect
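S3 HeLa cells stably expressing lamin A-EGFP splicing minigene plus DsRed2, 600 cells/well, 48 h compound exposure at 37C. Laser-scanning cytometry; analysed as GFP (500-530 nm)/RFP (575-640 nm) total intensity ratio; 0.5% DMSO vehicle.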
IMPase inh – IMPase inhibition in cells; P97697; CHO-M1 cells, IP1 accumulation, HTRF TR-FRET ratio; inhibition (IP1 accumulation), % at 46.1 µM; 120,000 tested, under 10 active; AID 901; active means well fitted curve in the direction sought with a large enough effect in the signal ratio, not every such curve was filed as active; inconclusive means small, poorly fitted or top-dose-only effect, or a change in a side signal; inactive means no such curve, though single readings can be large or run the other way; the % refers to the signal ratio;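 further: cells stimulated with carbachol in lithium chloride buffer; plate controls were DMSO basal wells for no effect and reference inhibitor wells for full effect; higher means more IMPase inhibition seen as more IP1 and lower FRET ratio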
Target sequence (P97697 whole entry, looked up): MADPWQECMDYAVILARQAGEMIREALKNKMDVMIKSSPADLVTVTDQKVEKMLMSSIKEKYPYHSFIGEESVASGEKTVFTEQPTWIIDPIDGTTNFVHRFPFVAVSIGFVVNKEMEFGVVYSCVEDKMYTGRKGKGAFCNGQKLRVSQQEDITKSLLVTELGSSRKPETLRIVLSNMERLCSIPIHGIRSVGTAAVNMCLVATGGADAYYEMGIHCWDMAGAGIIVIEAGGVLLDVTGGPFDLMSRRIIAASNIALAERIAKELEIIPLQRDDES
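Measured: the HTRF emission ratio (665/620 nm) plus the 620 nm donor channel, each fitted to the Hill equation to give AC50. Cells were CHO-M1 given compounds up to 46 uM and a 30 min carbachol stimulation at 37C.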
HPGD block – inhibitors of human 15-hydroxyprostaglandin dehydrogenase (HPGD). P15428. purified HPGD, NADH fluorescence kinetic, PGE2 substrate. Potency, µM, without a hit: at the highest dose activity change, negative = inhibition, most hits filed as inhibitors. hit rate 4.3% among 150,000. AID 894; further: potency means the concentration at half of the fitted maximal effect
Target sequence (P15428 whole entry, looked up): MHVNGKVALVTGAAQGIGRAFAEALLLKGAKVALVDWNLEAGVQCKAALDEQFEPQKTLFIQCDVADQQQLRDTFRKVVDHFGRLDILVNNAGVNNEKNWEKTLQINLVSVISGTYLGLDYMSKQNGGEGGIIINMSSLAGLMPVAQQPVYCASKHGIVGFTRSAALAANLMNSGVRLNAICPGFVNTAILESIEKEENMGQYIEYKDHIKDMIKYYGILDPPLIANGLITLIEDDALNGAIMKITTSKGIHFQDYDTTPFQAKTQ
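20 nM HPGD preincubated 15 min at room temperature with compound in 50 mM Tris-HCl pH 8, 0.01% Tween 20. Started with 1 mM NAD+ and 30 uM prostaglandin E2; NADH fluorescence (360/450 nm) read 5 times over 30-s intervals, last minus first.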
Luc counter – Kinase-Glo luciferase inhibition (counter-screen). Q27757. Kinase-Glo luciferase, ATP luminescence, 8 min. Potency, µM (highest dose often 38.3 µM), for inactives: top-dose activity change, negative = inhibition, usual class: inhibitors. hit rate 0.28% among 200,000. AID 1379; active means well fitted inhibition curve with a large enough effect; inconclusive means small, poorly fitted or top-dose-only effect; further: potency means the concentration at half of the fitted maximal effect; nearly all actives have a fitted effect of over 60% in size
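Recombinant Kinase-Glo luciferase, 10 uM ATP (linear range), luciferin; imidazole pH 7.2 / KCl / MgCl2 / Tween / BSA buffer; 8 min RT; luminescence.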
ALDH1A1 inh – ALDH1A1 (human) enzyme inhibition | Potency, µM (doses to about 75.3 µM), for inactives: at the top dose activity, negative = inhibition, hits mostly inhibitors | P00352 | Purified ALDH1A1, NADH fluorescence, propionaldehyde substrate | hit rate 7.3% among 220,000;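 further: potency means the concentration at half of the fitted maximal effect; plate controls were no enzyme wells and a reference inhibitor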
PNC assembly inh – blocks assembly of the perinucleolar compartment; hit rate 3.1% among 140,000; AID 2417; activity change (PNC), negative = inhibition, % at 10 µM; PC3M PTB-GFP, PNC prevalence imaging, 16 h; stronger effect = lower value;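 active means readout at or below -70, meaning at least 70% loss of cells showing the perinucleolar compartment, a nuclear body marking cancer cells; inconclusive means readout between -30 and a set limit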;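 further: plate controls were DMSO wells for no effect and camptothecin positive control wells for full effect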
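PC3M cells stably expressing PTB-GFP, 750–1000 cells/well, treated 16 h at 37 °C with compound (23 nl of library stock), in duplicate. After paraformaldehyde fixation and Hoechst stain, imaged at 20x; PNC prevalence scored by image analysis.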
* hit, by the source's call; [ ] = another dose, or the depositor's remark. In the library only some 10% were active in any assay of this set; here they are far more common. Unless noted, the call rests on the fitted dose curve; in most records, active means well fitted inhibition curve with a large enough effect (not every such curve was filed as active); inconclusive means small, poorly fitted or top-dose-only effect, or another doubt; inactive means no such curve, though single readings can be large or run the other way. Unless noted, on the % scale 0 is the no-effect control and ±100 the full control effect.

`CC(C)(C)[C@]1(O)CCN2CC3c4ccccc4CCc4cccc(c43)[C@@H]2C1` (some centres undefined) gave Lamin A splicing inconclusive, HPGD block -9%, Luc counter -11% and ALDH1A1 inh -16%.
`CCn1nnnc1SCC(=O)Nc1nc(-c2cccs2)cs1` gave Lamin A splicing -10%, IMPase inh -3, HPGD block -18%, Luc counter 0%, ALDH1A1 inh 3.2µM* and PNC assembly inh inconclusive.
Screening CCCSc1nc2ccsc2c(=O)n1CC returned Lamin A splicing inconclusive, Luc counter -2% and ALDH1A1 inh -4%.
`COc1ccc(C(=O)N2c3ccc(C)cc3C(C)(c3ccccc3)CC2(C)C)cc1` (centres undefined) gave IMPase inh -9.
For COC(=O)c1sccc1S(=O)(=O)N1CCN(c2ccccc2OC)CC1 the results were Lamin A splicing 2%[46 µM].
Cc1cc(NC(=O)CCS(=O)(=O)c2nc(-c3ccccc3)cc(C(F)(F)F)n2)no1 was read as Lamin A splicing inconclusive, IMPase inh 9, HPGD block inconclusive, Luc counter 3%, ALDH1A1 inh -1% and PNC assembly inh 34.
O=C(NCc1ccncc1)c1ccc(Br)cc1 was read as Lamin A splicing 7%, IMPase inh -8, HPGD block -16%, Luc counter -4%, ALDH1A1 inh 14% and PNC assembly inh inconclusive.
Screening Cc1ccc(-n2c(C)cc(C(=O)COC(=O)C3=NNC(=O)CC3)c2C)cc1 returned Lamin A splicing -4%, IMPase inh inconclusive, HPGD block 0%, Luc counter 0%, ALDH1A1 inh 15% and PNC assembly inh inconclusive.
For CCOc1ccc(C2=NNC(c3cccs3)=Nc3ccc(OC)cc32)cc1OCC the results were Lamin A splicing inconclusive, IMPase inh -5, HPGD block -13%, Luc counter 0%, ALDH1A1 inh 3% and PNC assembly inh -100*.
`CO[C@H]1COC(=O)C/C=C\[C@@H](C)[C@H](OC)COC(=O)CCC[C@@H]1C` gave ALDH1A1 inh 2%[13.5 µM].
Screening Cc1cc2ncc(C(=O)Nc3ccsc3C(=O)O)c(C)n2n1 returned Luc counter 2% and ALDH1A1 inh 14µM*.
Screening COc1cccc(C2NC(C(=O)O)CCC2C)c1 (centres undefined) returned ALDH1A1 inh 10%[13.5 µM].
For Cc1ccc(-n2c(C)cc(C(=S)N3CCOCC3)c2C)cc1C the results were Lamin A splicing 2%, IMPase inh 11, HPGD block 5µM*, Luc counter 0%, ALDH1A1 inh 28µM* and PNC assembly inh 39.
Screening N[C@](CC1c2ccccc2Oc2ccccc21)(C(=O)O)[C@H]1C[C@@H]1C(=O)O returned ALDH1A1 inh 2%.
CCOC(=O)c1sc2nc(N3CCOCC3)c3c(c2c1N)CCC3 was read as Lamin A splicing -5%, IMPase inh -9, HPGD block inconclusive, Luc counter -1%, ALDH1A1 inh inconclusive and PNC assembly inh -96*.
`COc1ccc2c(c1)O[C@@H](c1cccc(C(F)(F)F)c1)[C@H](OC(=O)N[C@H](C)C1CCCCC1)C2=O` gave HPGD block 0%, Luc counter -1% and ALDH1A1 inh 12%.
CCc1c(O)cc2n(c1=O)-c1ccc(Cl)cc1C2(C)C was read as Lamin A splicing inconclusive, IMPase inh -2[0.369 µM], HPGD block -8%, Luc counter 0%, ALDH1A1 inh 28µM* and PNC assembly inh -23.
`Cc1nc(CSc2nsc(/C=C/N(C)C)c2C#N)cs1` gave Lamin A splicing 15%[46 µM], Luc counter -2% and ALDH1A1 inh 6.3µM*.
Screening COc1ccccc1CN1CCNC(=O)C1=O returned Lamin A splicing -11%[46 µM].
Screening CCN(CC)C(=O)C1=C(C)NC(=S)NC1c1ccc(C)s1 (centres undefined) returned Lamin A splicing 4%[46 µM], Luc counter 4% and ALDH1A1 inh 8.9µM*.

Assay outcomes deposited in PubChem BioAssay by National Center for Advancing Translational Sciences (NCATS).
